In all, about 33,000 sequences were measured (“e-score”: median about -0.037, highest 2% from about 0.34 on). Shown is part of a subset that was picked to be rich in the highest values.

The assay has as its target T1, GST-Rok (full length) (Bacillus subtilis subsp. subtilis str. …, UniProt O34857 1-191).
T1 sequence: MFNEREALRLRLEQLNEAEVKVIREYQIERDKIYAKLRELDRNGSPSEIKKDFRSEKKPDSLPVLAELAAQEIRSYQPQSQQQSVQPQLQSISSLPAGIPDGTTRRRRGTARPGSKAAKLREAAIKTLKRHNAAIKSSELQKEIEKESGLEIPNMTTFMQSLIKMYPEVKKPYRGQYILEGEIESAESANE
The assay can be described thus: protein binding microarray; Rok is a gene silencer of Bacillus subtilis; high values mean tight binding. The conditions noted are these: protein: recombinant; tags: GST (pTH5325, pDEST15-Magic modified); dsDNA, one strand shown. The gist of the method: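 Every oligonucleotide joins a 25-mer constant primer to a 35-mer variable part drawn from a de Bruijn sequence of order 10, so each non-palindromic 8-mer appears at least 32 times and each palindromic 8-mer 16 times. The preference for every 8-mer is reported as a unitless, rank-based enrichment score (E-score). This score spans 0.5 for the most favored 8-mer to −0.5 for the most disfavored.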
Turning to TAAGCCTA, the binding signal came out at -0.0764 E-score.

Consider GCTCGAAC, for which the binding signal is -0.0353 E-score. Under AATACTCT stands 0.11 E-score. The same measure for ACTAGTTC: 0.329 E-score. The same measure for AGATATAA: 0.183 E-score. Consider GGTAGACA, for which the binding signal was determined as 0.0655 E-score. Under CCGCTAGG stands -0.19 E-score; under AATAAATA, 0.345 E-score. The same measure for AAATGTAA: 0.389 E-score; for ACATATAC: 0.289 E-score.

For the sequence AGCTACCT, the binding signal was 0.164 E-score.

In the case of ACTGCTAG, the binding signal came out at -0.0701 E-score. Take ACTGTACT: the binding signal was found to be 0.209 E-score. As for CAGTGGTA, the binding signal was 0.258 E-score.

In the case of CGCGGTAA, the binding signal came to 0.147 E-score.

Turning to CTACTTAA, the binding signal was 0.372 E-score. The same measure for CATAGTTA: 0.244 E-score; for CGAGATAG: 0.0866 E-score.

On to AGGTATAA, for which the binding signal was 0.322 E-score. Under ACTTCGTC stands -0.0747 E-score; under CATATTTA, 0.324 E-score; under ATTATTTA, 0.406 E-score. The same measure for ATATTTTA: 0.412 E-score; for ACTTGCCG: -0.0504 E-score. The same measure for CATATGAA: 0.0706 E-score; for GTAAACTA: 0.351 E-score. Turning to ATTTATTG, the binding signal stood at 0.348 E-score.

In the case of AATACTAG, the binding signal worked out at 0.341 E-score. Under CTGAACTA stands 0.203 E-score; under ATACTGAA, 0.103 E-score; under CCAGTTTC, -0.0817 E-score. Take CCAGTATA: the binding signal is 0.235 E-score. The same measure for AGCGTGGG: -0.179 E-score; for GTTATAGA: 0.11 E-score; for ATTTATGG: 0.218 E-score.

As to AATTTTAT, the binding signal was determined as 0.273 E-score. The same measure for CTTACCAC: 0.00163 E-score; for GATTTGTA: 0.249 E-score; for ACTGCCGC: -0.152 E-score. The same measure for ACTGCCAC: -0.0928 E-score. With ATTTTACG, the binding signal was 0.219 E-score. The same measure for ACTGGCGG: -0.0567 E-score.

Take ACCTACCG: the binding signal amounted to 0.169 E-score.

For the sequence ATTAGATC, the binding signal worked out at 0.293 E-score. The same measure for GTATGTGA: 0.247 E-score. Turning to AGTTACCC, the binding signal was 0.179 E-score. The same measure for TCATTCAA: -0.111 E-score; for ACGAGTTG: 0.149 E-score. The same measure for ACACTAGT: 0.32 E-score. Turning to AAGTTGAG, the binding signal amounted to -0.123 E-score. The same measure for AACTACCA: 0.432 E-score; for ATAAATTA: 0.347 E-score; for CTACCTAC: 0.346 E-score. As to AGTTAGAT, the binding signal was 0.162 E-score. Consider GACTACTA, for which the binding signal is 0.34 E-score. The same measure for CTTTAAAG: 0.0411 E-score; for AAATGTAC: 0.343 E-score. In the case of AACTAGAT, the binding signal was found to be 0.369 E-score. Under AGGCGTGC stands -0.13 E-score.

As for ATTCCTAC, the binding signal is 0.201 E-score. The same measure for ATAATATA: 0.453 E-score; for AGACGCAA: -0.089 E-score. Under AAAATATT stands 0.358 E-score; under GAGCTATA, 0.145 E-score; under ATAGTTAA, 0.329 E-score.

For the sequence ATTACTGG, the binding signal worked out at -0.0684 E-score. On to GCAGATAC, for which the binding signal worked out at 0.0143 E-score. Under AGGTTTAA stands 0.00862 E-score; under AAATACTC, 0.227 E-score; under ATGTAGAG, 0.199 E-score.

Regarding ATAGCTAT, the binding signal was found to be 0.373 E-score.

With AAATAGAA, the binding signal worked out at 0.368 E-score.

On to ACAATAAC, for which the binding signal came out at 0.214 E-score. As to GTAGCTAA, the binding signal was determined as 0.373 E-score. Under AGTAATTG stands 0.29 E-score; under CGCTAGTA, 0.31 E-score.

As for CGTAAATC, the binding signal stood at 0.0869 E-score. On to AGCGACAG, for which the binding signal is -0.152 E-score.

With AATATGTA, the binding signal stood at 0.416 E-score.

As for CTACATTC, the binding signal was 0.176 E-score. Consider AAATATAA, for which the binding signal amounted to 0.253 E-score.

Regarding ACTATAGA, the binding signal was 0.174 E-score.

For the sequence TAAATTCA, the binding signal came out at 0.217 E-score.

Take ATATACCC: the binding signal came to 0.188 E-score. Under CATAATTA stands 0.362 E-score. Under AGAGCTTA stands -0.044 E-score. ATTGATTC: the binding signal was found to be 0.127 E-score. Under AATGTAGG stands 0.174 E-score; under ACTAAAAC, 0.303 E-score. Under CAAGTTAA stands 0.0371 E-score. Turning to GCAGTTTA, the binding signal is 0.0849 E-score. The same measure for AGTCAATA: 0.322 E-score; for GCTTTTTA: 0.157 E-score. The same measure for CACCGGTA: 0.056 E-score.

The record behind these values is article PMC6212790, “How bacterial xenogeneic silencer rok distinguishes foreign from self DNA in its resident genome”.
